Where “and” joins values, the source holds several entries; their conditions need not be identical. Equal values may be shown once. Results filed as inconclusive are left out. Unmarked numbers belong to inactive results. Calls of active or inactive are those of the source. Calls come from the whole dose curve; as a rule, active = well fitted curve in the direction sought with a large enough effect; inconclusive = small, poorly fitted or top-dose-only effect, or another doubt; inactive = no such curve, though single readings can be large; an effect the other way counts as inactive or inconclusive.
What was measured:
[1] = target: Cellular tumor antigen p53 (Homo sapiens) (UniProt P04637); assay: Primary qHTS for small molecule compounds that upregulate eGFP-tagged delta133p53alpha (in N-terminal) cells. (AID 2060322); conditions: NCI-H358 eGFP-delta133p53alpha fluorescence, 24 h; activation: stronger effect = higher value;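 note: cells pre-induced with doxycycline then dosed without doxycycline; 0% = DMSO vehicle and 100% = reference activator; nearly all actives have a fitted effect of over 75% in size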
Cellular tumor antigen p53 (Homo sapiens), sequence (P04637 whole entry, looked up): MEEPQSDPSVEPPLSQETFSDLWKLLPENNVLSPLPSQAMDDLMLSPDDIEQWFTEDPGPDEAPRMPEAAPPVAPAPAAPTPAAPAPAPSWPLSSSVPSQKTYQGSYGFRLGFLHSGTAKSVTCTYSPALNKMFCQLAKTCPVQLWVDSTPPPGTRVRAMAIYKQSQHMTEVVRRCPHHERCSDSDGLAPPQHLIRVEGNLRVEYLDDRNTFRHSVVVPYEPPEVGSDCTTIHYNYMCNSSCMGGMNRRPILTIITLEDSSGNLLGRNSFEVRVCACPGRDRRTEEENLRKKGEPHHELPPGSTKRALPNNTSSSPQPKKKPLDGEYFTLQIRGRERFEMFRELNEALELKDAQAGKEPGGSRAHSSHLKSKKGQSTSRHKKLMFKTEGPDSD
Summary of the method: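 NCI-H358 cells pre-induced 24 h with 10 ng/ml doxycycline for eGFP-delta133p53alpha, plated dox-free and exposed 24 h at 37C to titrated compounds. Fixed, Hoechst-stained; gated GFP peak intensity by laser scanning cytometry, normalized to DMSO (0%) and 57.5 uM 5-azacytidine (100%).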

[2] = BET inhibitor-based combinations targeting novel dependencies in MECOM-rearranged (r) AML: SET-2 cell line (AID 2202231); conditions: SET-2 AML cells viability, CellTiter-Glo luminescence, 48 h; viability: stronger effect = lower value, concentration not given here; note: nearly all actives have a fitted effect of over 35% in size; note: potency is the fitted concentration of half-maximal effect;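 for viability: plate controls were DMSO treated cells for no effect and wells without cells for full effect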
Summary of the method: (§1)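 Each compound was tested at eleven concentrations on cells seeded at 500/well. After two days' incubation, ATP-based luminescence reported viability; responses relative to DMSO and blank wells yielded AUC and cell-line-centred Z-AUC.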

[3] = BET inhibitor-based combinations targeting novel dependencies in MECOM-rearranged (r) AML: OCI-AML3 cell line (AID 2202232); conditions: CellTiter-Glo luminescence, 48 h; Potency: OCI-AML3 viability; series mostly up to 46 µM; note: nearly all actives have a fitted effect of over 35% in size; note: potency is the fitted concentration of half-maximal effect
Summary of the method: as §1

[4] = BET inhibitor-based combinations targeting novel dependencies in MECOM-rearranged (r) AML: AML-191 cell line (AID 2202236; note: nearly all actives have a fitted effect of over 35% in size; note: potency is the fitted concentration of half-maximal effect); conditions: AML-191 viability, CellTiter-Glo luminescence, 48 h; series mostly up to 46 µM
Summary of the method: as §1

[5] = BET inhibitor-based combinations targeting novel dependencies in MECOM-rearranged (r) AML: AML-194 cell line (AID 2202237;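 note: plate controls were vehicle wells for no effect and wells without cells for full effect; nearly all actives have a fitted effect of over 40% in size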); conditions: AML-194 (MECOM-r AML) viability, CellTiter-Glo, 48 h; series mostly up to 46 µM
Summary of the method: as §1

[6] = BET inhibitor-based combinations targeting novel dependencies in MECOM-rearranged (r) AML: UCSD-AML1 cell line (AID 2202235); conditions: UCSD-AML1 AML cells viability, CellTiter-Glo, 48 h; series mostly up to 46 µM; note: nearly all actives have a fitted effect of over 40% in size; note: potency is the fitted concentration of half-maximal effect
Summary of the method: (§2)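 First, 500 cells per well were seeded; next, drugs were pinned as 11-point doses; then plates sat 48 hr in the incubator; finally CellTiter-Glo was added and luminescence read, with AUC and Z-AUC computed.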

[7] = BET inhibitor-based combinations targeting novel dependencies in MECOM-rearranged (r) AML: HNT-34 cell line (AID 2202234); conditions: HNT-34 AML viability, CellTiter-Glo luminescence, 48 h; series mostly up to 46 µM; note: nearly all actives have a fitted effect of over 35% in size; note: potency is the fitted concentration of half-maximal effect
Summary of the method: as §2

[8] = BET inhibitor-based combinations targeting novel dependencies in MECOM-rearranged (r) AML: MV-4-11 cell line (AID 2202233); conditions: MV-4-11 AML viability, CellTiter-Glo luminescence, 48 h; series mostly up to 46 µM; note: nearly all actives have a fitted effect of over 45% in size; note: potency is the fitted concentration of half-maximal effect
Summary of the method: as §2

| Compound | activation [1] | viability [2] [%] | Potency [3] | Potency [4] | Potency [5] | Potency [6] | Potency [7] | Potency [2] | Potency [8] |
| --- | --- | --- | --- | --- | --- | --- | --- | --- | --- |
| Cc1ccc(/C=N/NC(=O)c2ccccc2Oc2ccccc2)o1 | -11.8% | 107 | inactive | inactive | inactive |  |  |  |  |
| COc1ccc(-n2c(C)c([N+](=O)[O-])c3ccc(O)cc32)cc1 | -5.31% | 107 | inactive | 6.61 µM (active) | inactive | inactive |  |  |  |
| O=C1NC(O)CCN1[C@@H]1O[C@H](CO)[C@H](O)[C@H]1O (some centres undefined) | -10.6% | 115 | inactive | inactive | inactive |  | inactive |  |  |
| O=C(O)c1ccc(-n2nc(-c3ccccc3O)nc2-c2ccccc2O)cc1 | -1.69% and -24.7% |  | 14.8 µM (active) | 16.6 µM (active) |  | inactive |  | 20.9 µM (active) |  |
| COc1cc(F)c(C(C)C)cc1-c1ccc(C(F)(F)F)cc1CN1C(=O)O[C@H](c2cc(C(F)(F)F)cc(C(F)(F)F)c2)[C@@H]1C | -9.08% | 105 | inactive | inactive | inactive | inactive | inactive |  |  |
| C[C@@H]1C[C@H]2[C@@H]3CCC4=CC(=O)C=C[C@]4(C)[C@@]3(Cl)[C@@H](O)C[C@]2(C)[C@@]1(OC(=O)c1ccco1)C(=O)CCl | 19.9% |  |  |  |  |  |  |  | 23.5 µM (active) |
| CNC(=O)c1cc(COc2nnc(Nc3ccc(Cl)cc3)c3ccoc23)ccn1 | -2.64% |  | inactive | inactive | inactive |  |  |  |  |
| Cn1c(Nc2ccc(C(F)(F)F)cc2)nc2cc(Oc3ccnc(-c4ncc(C(F)(F)F)[nH]4)c3)ccc21 | 0.151% |  | 2.95 µM (active) | 0.833 µM (active) |  | 0.833 µM (active) | 0.332 µM (active) |  |  |
| CC[C@@]1([C@@H]2O[C@@H]([C@H]3O[C@@](O)(CO)[C@H](C)C[C@H]3C)C[C@H]2C)CC[C@H]([C@]2(C)CC[C@]3(C[C@H](O)[C@@H](C)[C@@H]([C@@H](C)[C@@H](OC)[C@H](C)C(=O)O)O3)O2)O1 | 7.91% |  |  |  |  | 0.288 µM (active) | 0.0811 µM (active) |  | 0.574 µM (active) |
| COc1ccc(Nc2cc(-c3cnc(N)nc3)nc(N3CCOCC3)n2)cn1 | 24.5% |  |  |  |  |  |  |  | 5.25 µM (active) |
| C=C1C(=O)OC(CCCCCCCC)C1C(=O)O (centres undefined) | -0.0763% |  |  | inactive |  | inactive | inactive |  | inactive |
| O=C(Nc1cccc(Cl)c1)Nc1ncc(CCNc2ncnc3ccsc23)s1 | -7.26% |  | 0.166 µM (active) |  |  | inactive | inactive |  |  |
| C[C@]12CCC(=O)C=C1[C@@H]1C[C@@H]1[C@H]1[C@@H]3[C@@H]4C[C@@H]4[C@@]4(CCC(=O)O4)[C@@]3(C)CC[C@@H]12 | -15.3% |  | 8.33 µM (active) |  | inactive |  |  |  | 16.6 µM (active) |
